The source of these data is ChEMBL document CHEMBL2218924, “A broad activity screen in support of a chemogenomic map for kinase signalling research and drug discovery” (Biochem J, 2013).

Experiment [1] addresses MAP kinase-activated protein kinase 3 (Homo sapiens) (UniProt Q16644). Particulars: at 1 µM.
In experiment [2] the target is T1, Serine/threonine-protein kinase STK11 (Homo sapiens) (UniProt Q15831).
T1 sequence (whole entry): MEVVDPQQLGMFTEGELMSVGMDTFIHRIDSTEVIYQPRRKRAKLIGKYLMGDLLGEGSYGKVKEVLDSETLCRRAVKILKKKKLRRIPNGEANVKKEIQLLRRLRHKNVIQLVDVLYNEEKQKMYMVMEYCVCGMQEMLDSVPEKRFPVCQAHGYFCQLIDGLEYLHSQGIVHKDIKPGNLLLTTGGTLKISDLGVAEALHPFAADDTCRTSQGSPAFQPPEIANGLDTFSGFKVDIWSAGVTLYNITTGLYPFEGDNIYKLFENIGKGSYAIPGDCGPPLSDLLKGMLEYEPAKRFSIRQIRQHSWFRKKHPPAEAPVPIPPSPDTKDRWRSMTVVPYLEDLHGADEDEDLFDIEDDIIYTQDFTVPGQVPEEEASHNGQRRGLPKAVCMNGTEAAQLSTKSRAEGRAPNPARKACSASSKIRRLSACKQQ
The note with it: at 10 µM.

In experiment [3] the target is Serine/threonine-protein kinase 10 (Homo sapiens) (UniProt O94804). The note with it: at 1 µM.
Serine/threonine-protein kinase 10 (Homo sapiens), sequence (O94804 whole entry, looked up): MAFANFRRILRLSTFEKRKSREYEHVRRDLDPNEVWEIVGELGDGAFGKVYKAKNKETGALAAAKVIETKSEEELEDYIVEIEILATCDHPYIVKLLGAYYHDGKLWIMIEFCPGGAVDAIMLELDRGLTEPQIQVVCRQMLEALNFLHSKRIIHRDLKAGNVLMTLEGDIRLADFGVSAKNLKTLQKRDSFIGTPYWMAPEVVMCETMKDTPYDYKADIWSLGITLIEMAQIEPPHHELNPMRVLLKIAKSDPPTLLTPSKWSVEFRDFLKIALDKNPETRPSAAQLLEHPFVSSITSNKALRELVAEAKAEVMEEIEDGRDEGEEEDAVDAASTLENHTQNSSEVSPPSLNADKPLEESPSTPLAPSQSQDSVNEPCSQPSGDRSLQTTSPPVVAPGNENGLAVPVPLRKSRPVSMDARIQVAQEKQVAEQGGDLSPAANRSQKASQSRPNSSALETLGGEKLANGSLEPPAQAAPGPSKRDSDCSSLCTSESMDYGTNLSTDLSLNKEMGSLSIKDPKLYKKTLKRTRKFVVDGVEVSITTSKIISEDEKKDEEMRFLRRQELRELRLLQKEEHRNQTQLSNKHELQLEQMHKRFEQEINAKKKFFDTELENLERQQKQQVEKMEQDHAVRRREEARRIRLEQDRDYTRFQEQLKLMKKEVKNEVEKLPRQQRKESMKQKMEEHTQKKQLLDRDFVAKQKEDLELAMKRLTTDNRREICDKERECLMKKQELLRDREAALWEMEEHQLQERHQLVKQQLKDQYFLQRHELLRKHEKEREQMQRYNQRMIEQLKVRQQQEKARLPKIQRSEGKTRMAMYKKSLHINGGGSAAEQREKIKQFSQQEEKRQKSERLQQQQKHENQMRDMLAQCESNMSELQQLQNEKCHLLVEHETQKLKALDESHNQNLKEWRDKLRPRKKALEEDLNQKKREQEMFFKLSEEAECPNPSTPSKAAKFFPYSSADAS
The target is the same in experiment [4]. The note with it: at 10 µM.
Experiment [5] has as its target Tyrosine-protein kinase Lck (Homo sapiens) (UniProt P06239). Particulars: at 1 µM.
The target is the same in experiment [6]. Particulars: at 10 µM.
Experiment [7] addresses Tyrosine-protein kinase Lyn (Homo sapiens) (UniProt P07948). The note with it: at 1 µM.
The target is the same in experiment [8]. Particulars: at 10 µM.
The target of experiment [9] is Mitogen-activated protein kinase 3 (Homo sapiens) (UniProt P27361). Particulars: at 10 µM.
Mitogen-activated protein kinase 3 (Homo sapiens), sequence (P27361 whole entry): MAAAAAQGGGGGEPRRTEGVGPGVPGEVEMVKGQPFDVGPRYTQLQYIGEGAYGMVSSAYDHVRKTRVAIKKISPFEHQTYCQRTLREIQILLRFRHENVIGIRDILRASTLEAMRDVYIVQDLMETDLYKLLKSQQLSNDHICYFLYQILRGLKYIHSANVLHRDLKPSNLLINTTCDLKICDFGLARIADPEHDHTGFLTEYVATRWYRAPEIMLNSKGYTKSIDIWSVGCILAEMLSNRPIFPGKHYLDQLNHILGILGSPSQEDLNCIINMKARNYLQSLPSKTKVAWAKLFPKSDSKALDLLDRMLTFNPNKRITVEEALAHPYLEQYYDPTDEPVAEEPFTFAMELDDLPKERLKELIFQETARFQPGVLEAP
Experiment [10] deals with MAP kinase-activated protein kinase 2 (Homo sapiens) (UniProt P49137). The note with it: at 1 µM.
MAP kinase-activated protein kinase 2 (Homo sapiens), sequence (P49137 whole entry, looked up): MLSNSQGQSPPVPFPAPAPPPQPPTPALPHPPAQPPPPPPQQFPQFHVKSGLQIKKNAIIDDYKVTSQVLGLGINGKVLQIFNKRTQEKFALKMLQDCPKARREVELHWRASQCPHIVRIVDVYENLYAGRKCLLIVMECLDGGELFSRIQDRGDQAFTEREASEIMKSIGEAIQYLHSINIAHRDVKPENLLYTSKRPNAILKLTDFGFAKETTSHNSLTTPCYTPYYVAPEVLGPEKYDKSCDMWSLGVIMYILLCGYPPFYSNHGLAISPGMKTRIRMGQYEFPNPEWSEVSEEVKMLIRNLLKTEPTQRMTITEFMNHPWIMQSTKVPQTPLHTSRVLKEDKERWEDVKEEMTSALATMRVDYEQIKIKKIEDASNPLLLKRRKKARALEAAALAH
For experiment [11] the target is unchanged. The note with it: at 10 µM.
For experiment [12], the target named is MAP kinase-activated protein kinase 3 (Homo sapiens) (UniProt Q16644). The note with it: at 10 µM.
MAP kinase-activated protein kinase 3 (Homo sapiens), sequence (Q16644 whole entry, looked up): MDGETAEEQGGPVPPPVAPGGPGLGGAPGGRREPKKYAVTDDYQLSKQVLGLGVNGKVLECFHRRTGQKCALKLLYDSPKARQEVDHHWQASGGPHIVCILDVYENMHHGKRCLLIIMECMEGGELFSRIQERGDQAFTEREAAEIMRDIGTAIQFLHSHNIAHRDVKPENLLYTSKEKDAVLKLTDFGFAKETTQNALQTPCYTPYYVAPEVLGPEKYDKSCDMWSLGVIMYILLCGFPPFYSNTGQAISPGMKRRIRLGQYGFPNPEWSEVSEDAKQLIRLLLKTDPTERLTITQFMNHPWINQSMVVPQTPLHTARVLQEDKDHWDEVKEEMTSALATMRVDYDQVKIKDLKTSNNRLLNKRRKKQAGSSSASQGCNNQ
Experiment [13] deals with Serine/threonine-protein kinase MARK1 (Homo sapiens) (UniProt Q9P0L2). Particulars: at 1 µM.
Serine/threonine-protein kinase MARK1 (Homo sapiens), sequence (Q9P0L2 whole entry, looked up): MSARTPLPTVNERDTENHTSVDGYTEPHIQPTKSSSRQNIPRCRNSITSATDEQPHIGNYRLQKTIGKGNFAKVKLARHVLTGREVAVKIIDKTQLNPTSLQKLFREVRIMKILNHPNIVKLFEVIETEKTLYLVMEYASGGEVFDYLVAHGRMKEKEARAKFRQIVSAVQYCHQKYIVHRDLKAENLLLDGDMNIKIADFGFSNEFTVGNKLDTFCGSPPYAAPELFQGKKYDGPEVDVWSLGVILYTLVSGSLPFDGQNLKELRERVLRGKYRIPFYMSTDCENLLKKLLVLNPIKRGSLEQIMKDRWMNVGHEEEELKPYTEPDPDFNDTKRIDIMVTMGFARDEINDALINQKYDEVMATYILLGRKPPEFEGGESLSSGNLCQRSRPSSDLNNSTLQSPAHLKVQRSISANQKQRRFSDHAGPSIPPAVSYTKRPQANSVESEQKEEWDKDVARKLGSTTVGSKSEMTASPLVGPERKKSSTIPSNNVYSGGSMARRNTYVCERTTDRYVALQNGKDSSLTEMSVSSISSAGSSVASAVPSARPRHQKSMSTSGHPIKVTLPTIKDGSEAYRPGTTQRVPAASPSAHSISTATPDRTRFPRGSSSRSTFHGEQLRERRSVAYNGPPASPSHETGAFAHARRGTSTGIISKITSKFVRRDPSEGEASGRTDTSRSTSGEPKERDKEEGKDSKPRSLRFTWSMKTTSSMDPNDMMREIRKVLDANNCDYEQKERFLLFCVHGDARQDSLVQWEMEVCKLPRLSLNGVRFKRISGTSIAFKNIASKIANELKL
Experiment [14] shares this target. Particulars: at 10 µM.
Experiment [15] addresses Mitogen-activated protein kinase 3 (Homo sapiens) (UniProt P27361). Particulars: at 1 µM.
Experiment [16] concerns the target T1, Serine/threonine-protein kinase STK11 (Homo sapiens). The note with it: at 1 µM.
Experiment [17] deals with Tyrosine-protein kinase Lck (Homo sapiens) (UniProt P06239). Particulars: at 1 µM. This is another data set of the same source.
Tyrosine-protein kinase Lck (Homo sapiens), sequence (P06239 2-509 limits assumed): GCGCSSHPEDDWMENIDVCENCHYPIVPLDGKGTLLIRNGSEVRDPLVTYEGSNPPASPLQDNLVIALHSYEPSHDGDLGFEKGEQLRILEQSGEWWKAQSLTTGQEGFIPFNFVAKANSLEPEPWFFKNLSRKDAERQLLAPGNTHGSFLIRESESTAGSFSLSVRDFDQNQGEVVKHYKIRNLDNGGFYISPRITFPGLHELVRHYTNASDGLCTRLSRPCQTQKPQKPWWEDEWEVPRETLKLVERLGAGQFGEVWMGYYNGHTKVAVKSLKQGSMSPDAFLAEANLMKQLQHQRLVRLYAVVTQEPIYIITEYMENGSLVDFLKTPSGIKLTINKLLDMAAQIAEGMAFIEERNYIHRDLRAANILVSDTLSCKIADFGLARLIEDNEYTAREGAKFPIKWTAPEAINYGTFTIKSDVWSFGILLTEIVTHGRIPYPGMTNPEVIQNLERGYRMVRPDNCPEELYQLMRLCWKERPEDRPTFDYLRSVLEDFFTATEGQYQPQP
Experiment [18] has the same target. The note with it: at 10 µM. This is another data set of the same source.
In experiment [19] the target is Mitogen-activated protein kinase 1 (Homo sapiens) (UniProt P28482). Particulars: at 1 µM.
Mitogen-activated protein kinase 1 (Homo sapiens), sequence (P28482 whole entry): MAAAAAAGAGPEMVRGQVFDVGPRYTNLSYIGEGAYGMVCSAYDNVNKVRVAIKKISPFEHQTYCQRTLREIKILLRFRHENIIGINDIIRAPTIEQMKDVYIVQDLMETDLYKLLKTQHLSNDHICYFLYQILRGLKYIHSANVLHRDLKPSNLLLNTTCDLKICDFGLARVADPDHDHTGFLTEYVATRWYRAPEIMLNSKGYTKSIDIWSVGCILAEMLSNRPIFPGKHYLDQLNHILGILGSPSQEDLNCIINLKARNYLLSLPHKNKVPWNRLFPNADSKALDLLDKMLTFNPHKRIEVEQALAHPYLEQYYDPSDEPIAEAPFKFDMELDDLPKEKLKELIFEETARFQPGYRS
The target is the same in experiment [20]. Particulars: at 10 µM.

Tyrosine-protein kinase Lyn (Homo sapiens), sequence (P07948 2-512 limits assumed): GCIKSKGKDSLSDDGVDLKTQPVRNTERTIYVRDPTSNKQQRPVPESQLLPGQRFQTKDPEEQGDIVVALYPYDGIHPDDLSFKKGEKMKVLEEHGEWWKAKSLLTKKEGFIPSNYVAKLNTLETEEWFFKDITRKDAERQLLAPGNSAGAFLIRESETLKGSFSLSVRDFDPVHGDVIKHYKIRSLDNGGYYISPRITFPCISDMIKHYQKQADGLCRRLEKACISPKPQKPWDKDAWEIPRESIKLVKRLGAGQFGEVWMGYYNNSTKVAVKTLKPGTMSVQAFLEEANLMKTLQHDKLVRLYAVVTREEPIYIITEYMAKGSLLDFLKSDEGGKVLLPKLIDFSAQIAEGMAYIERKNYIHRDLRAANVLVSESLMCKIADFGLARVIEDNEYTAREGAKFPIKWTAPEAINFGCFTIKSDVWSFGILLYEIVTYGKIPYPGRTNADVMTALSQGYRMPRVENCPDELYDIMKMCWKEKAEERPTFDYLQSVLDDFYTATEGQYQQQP

With `CN(C)CCCn1cc(C2=C(c3c[nH]c4ccccc34)C(=O)NC2=O)c2ccccc21`, in experiment [1], the residual activity came out at 137%.
Regarding `COc1ccc2c(c[n+](C)c3c4cc5c(cc4ccc23)OCO5)c1OC`, the residual activity in experiment [2] worked out at 90%; in experiment [3], 100%; in experiment [4] it was 93%; in experiment [5], 80%; in experiment [6] it was 79%; in [7], 83%. The residual activity in [8] was 65%; in [9] it was 81%; in experiment [10], 94%; in experiment [11], 94%; in experiment [1], 99%; in [12], 53%. In addition, the residual activity is 98% in [13] and 91% in experiment [14].
Take `CCc1nc(-c2ccc(OC)cc2)[nH]c1-c1ccncc1`: the residual activity was 48% in experiment [4]; 100% in experiment [15]; 64% in experiment [10]; 82% in experiment [11]; 121% in experiment [1]; 118% in experiment [12].
On to `COC(=O)[C@@]1(O)C[C@H]2O[C@]1(C)n1c3ccccc3c3c4c(c5c6ccccc6n2c5c31)C(=O)NC4`, for which the residual activity in experiment [16] was determined as 97%; in experiment [2] it was 74%; in experiment [3], 3%; in experiment [4], 1%; in experiment [17], 2%; in [18], 9%. The residual activity in experiment [5] is 6%; in [6] it was 8%; in [7], 3%; in experiment [8], 0%; in experiment [15], 10%; in [9] it was -1%. The residual activity in [19] was 5%; in experiment [20], -3%; in [10] it was 0%; in [11], -6%; in experiment [1], 47%; in experiment [12] it was 2%. Besides, the residual activity in experiment [13] and in experiment [14] was 0% in each case.
As to `c1cc(-c2cnn3cc(-c4ccc(OCCN5CCCCC5)cc4)cnc23)ccn1`, the residual activity came to 101% in experiment [16]; 102% in [2]; 37% in experiment [3]; 19% in [4]; 23% in experiment [17]; 12% in [18]. Also, the residual activity came to 44% in [5]; 10% in [6]; 14% in [7]; 2% in [8]; 101% in experiment [15]; 104% in experiment [9]. Also, the residual activity in experiment [12] is 84%; in experiment [13], 60%; in experiment [14] it was 16%.
For `Cc1ccc(S(=O)(=O)/C=C/C#N)cc1`, the residual activity in [1] stood at 94%.
Consider `O=C1NC(=O)c2c1c1c3ccccc3n3c1c1c2c2ccccc2n1C1CCC3O1`, for which the residual activity was 50% in experiment [17]; 62% in experiment [18]; 70% in [5]; 71% in experiment [6]; 10% in experiment [7]; 10% in experiment [8]. Further, the residual activity was determined as 128% in experiment [15]; 83% in experiment [9]; 95% in [1]; 95% in experiment [12]; 38% in experiment [13]; 29% in experiment [14].
For `Nc1nccc(-c2c(-c3ccc(F)cc3)ncn2C2CCNCC2)n1`, the residual activity in experiment [1] worked out at 123%.
Take `CC(C)(C)c1cc(C=C(C#N)C#N)cc(Br)c1O`: the residual activity in [3] was 100%; in experiment [4], 68%; in experiment [18], 49%; in experiment [5], 105%; in experiment [7] it was 73%; in [8], 13%. The residual activity stood at 129% in experiment [15]; 97% in experiment [9]; 105% in experiment [19]; 104% in experiment [20]; 104% in experiment [10]; 107% in experiment [1]. Besides, the residual activity in [12] was 69%; in [13], 105%.
With `O=C1Nc2ccc3ncsc3c2/C1=C/c1c[nH]cn1`, the residual activity in experiment [16] was 21%; in experiment [2], 1%; in [3], 29%; in experiment [4], 7%; in experiment [17], 55%; in [18], 17%. In addition, the residual activity in experiment [5] is 44%; in [6], 23%; in experiment [7], 46%; in experiment [8], 6%; in experiment [15] it was 5%; in experiment [9], 0%. Also, the residual activity in experiment [19] is 4%; in experiment [20], -3%; in [10], 82%; in experiment [11], 67%; in experiment [1], 103%; in experiment [12], 99%. For the same compound, the results for the residual activity in experiment [13] and in experiment [14] were 9% and 0%, respectively.
`O=C1c2ccccc2-[n+]2ccc3c([nH]c4ccccc43)c21`: the residual activity in [1] came out at 115%.
As for `C[S+]([O-])c1ccc(-c2nc(-c3ccc(F)cc3)c(-c3ccncc3)[nH]2)cc1` (stereo not drawn), the residual activity in experiment [16] came to 109%; in experiment [2] it was 85%; in [3] it was 109%; in experiment [4], 79%; in experiment [17] it was 79%; in [18] it was 27%. Further, the residual activity in experiment [6] turned out to be 32%; in experiment [7], 47%; in experiment [8] it was 13%; in experiment [15] it was 124%; in [9], 101%; in experiment [19], 118%. For the same compound, the residual activity in [20] stood at 95%; in experiment [10], 104%; in experiment [11], 133%; in experiment [1] it was 104%; in experiment [12], 92%; in experiment [13] it was 105%. Besides, the residual activity in experiment [14] worked out at 108%.
For `Cn1cc(/C=C2\C(=O)Nc3ccc(S(N)(=O)=O)cc32)c2ccccc21`, the residual activity in [1] is 117%.
Still for that read-out and setting: under `Nc1ncnc2[nH]nc(Nc3ccc(F)cc3)c12` stands 107%.
With `N/C(=N\[N+](=O)[O-])N/N=C\c1ccc(-c2cccc([N+](=O)[O-])c2)o1`, the residual activity came to 94% in experiment [3]; 99% in experiment [4]; 77% in experiment [17]; 93% in [18]; 96% in experiment [5]; 91% in experiment [6]. Moreover, the residual activity was found to be 79% in experiment [7]; 66% in experiment [8]; 94% in [15]; 99% in [9]; 88% in experiment [12]; 98% in experiment [13]. Besides, the residual activity in experiment [14] stood at 85%.
As for `COc1ccc(C(=O)Nc2sc3c(c2C(N)=O)CCCC3)cc1OC`, the residual activity in [1] was 71%.
For `O=C1NC(=O)c2c1c1c3ccccc3[nH]c1c1[nH]c3cc(Br)ccc3c21`, in [1], the residual activity was 87%.
Take `Ic1cccc(CSc2nnc(-c3ccncc3)o2)c1`: in experiment [1], the residual activity worked out at 111%.
Consider `CN[C@@H]1C[C@H]2O[C@@](C)([C@@H]1OC)n1c3ccccc3c3c4c(c5c6ccccc6n2c5c31)C(=O)NC4`, for which the residual activity in experiment [12] turned out to be 46%.
